Rows were chosen to be rich in hits. Some 8% of all compounds tested hit in one or more screens of this group.
FMDV antiviral = blocks foot and mouth disease virus; FMDV antiviral cell-based qHTS; Potency, µM (titrated, usually from 57.9 µM), for the others: at the highest dose activity change, negative = inhibition, most hits filed as inhibitors; 410,000 compounds, 1.2% hits; AID 1159524; calls by dose curve; tested in HEK293T cells; further: read-out not given here; potency means the concentration at half of the fitted maximal effect; on the % scale 0 is the no-effect control and ±100 the full control effect; nearly all actives have a fitted effect of over 45% in size
HCV inh = HCV inhibition; Huh7.5.1 HCVcc-Cre infection, luciferase reporter, 44 h; Potency, µM (highest dose often 41.8 µM), inactives show at the top dose activity change, negative = inhibition, most hits filed as inhibitors; 340,000 compounds, 3.4% hits; AID 651820; active means well fitted inhibition curve with a large enough effect; inconclusive means small, poorly fitted or top-dose-only effect, or another doubt; inactive means no such curve, though single readings can be large or run the other way; further: potency means the concentration at half of the fitted maximal effect; on the % scale 0 is the no-effect control and ±100 the full control effect
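1,000 cells/well; 4 h culture; + compound; + HCVcc-Cre (~0.5 moi); 44 h; luciferase substrate, RT 15 min; read 15 sec.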
HCMV antiviral = human cytomegalovirus inhibition; 410,000 compounds, 4.5% hits; HFF cells, HCMV-luciferase reporter, 72 h; active compounds read low; activity change, negative = inhibition, % at 57.5 µM; in the data active means activity change below about -60%; inconclusive means no clear call, values can overlap the other calls; inactive means above about -39%; further: on the % scale 0 is the no-effect control and ±100 the full control effect
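Compounds were evaluated in HFFs infected with an HCMV luciferase reporter virus (MOI 1 PFU/cell). Luciferase in lysates collected 72 h post infection served as the replication measure.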
Lassa entry inh = blocks Lassa virus binding to or entry into cells | Lassa virus pseudotype entry inhibition, cell reporter | Potency, µM (highest dose often 37.9 µM), inactives show at the highest dose activity change, negative = inhibition, actives largely listed as inhibitors | 300,000 compounds, 1.2% hits; calls by dose curve; tested in HEK293 cells; further: potency means the concentration at half of the fitted maximal effect; on the % scale 0 is the no-effect control and ±100 the full control effect; nearly all actives have a fitted effect of over 50% in size
SARS PLP yeast = blocks SARS-CoV papain-like protease in a yeast assay; S. cerevisiae expressing SARS-CoV PLpro, growth rescue; 330,000 compounds, 0.19% hits; Potency, µM (titrated, usually from 32.9 µM), without a hit: at the highest dose activity, positive = growth rescue, most hits filed as activators; calls by dose curve; further: potency means the concentration at half of the fitted maximal effect; 0% is about no effect; nearly all actives have a fitted effect of over 55% in size
MARV entry inh = inhibitors of Marburg virus binding or cell entry | Marburg virus pseudotyped entry inhibition, cell reporter | Potency, µM (titrated, usually from 37.8 µM), inactives show at the top dose activity change, negative = inhibition, usual class: inhibitors | 300,000 compounds, 1.8% hits; calls by dose curve; tested in HEK293 cells; further: potency means the concentration at half of the fitted maximal effect; on the % scale 0 is the no-effect control and ±100 the full control effect
* marks the source's active call; other numbers are inactive results; ? = inconclusive; · = not tested or not shown; ! = not active in a repeat; [ ] = remark or other dose.

SMILES | FMDV antiviral | HCV inh | HCMV antiviral | Lassa entry inh | SARS PLP yeast | MARV entry inh
CCOc1ccc(C(=O)Nc2ccc3c(c2)OCO3)cc1OCC | 13.6% | 5.62µM* | 43.5 | 3.3% | 0.6% | -14.3%
COc1cccc(Nc2nc(C(N)Cc3ccc(C(F)(F)F)cc3)cs2)n1 (stereo not drawn) | 0.0% | · | -90.4* | · | · | ·
CCOc1ccc(NC(=O)CN(C)C(=O)c2ccc(NC3CC3)c([N+](=O)[O-])c2)cc1OCC | -7.9% | 11.2µM* | 10.9 | -8.6% | 1.7% | -19.0%[46.1 µM]
COc1ccc(N=C2C(=O)Nc3ccccc32)cc1 | 31.0% | 9.7% | -12.8 | ? | -5.0% | 6.1%
COc1ccc2c(c1)CC(NC(=O)Nc1ccc(Br)c(C)c1)CO2 (stereo not drawn) | -30.9% | · | 0.6 | -12.9%[46.1 µM] | · | ·
CC1(C)[C@H]2CC[C@]1(C)[C@H](OC(=O)CC(=O)O)C2 | · | · | · | · | · | -1.7%
Cc1cccc(CN2CCCC(C(=O)c3cccc(OC(C)C)c3)C2)n1 (stereo not drawn) | -16.9% | ? | ? | · | 1.0% | ·
COc1cc(OC)c(OC)cc1CNc1sc2c(c1C(=O)Nc1ccccc1OC)CCC2 | 0.0% | · | 7.1 | -13.6%[46.1 µM] | · | ·
CCOC(=O)c1cc(S(=O)(=O)Nc2cc(F)ccc2C)[nH]n1 | 25.8% | · | 6.4 | 13.6%[46.1 µM] | · | ·
Cn1c(SCc2cccc(Br)c2)nc2ccccc2c1=O | ? | 22.4µM* | -29.7 | · | -6.6% | ·
N[C@@H](Cc1cc(O)c(O)cc1O)C(=O)O | · | · | · | · | · | 3.97µM*
CC(=O)c1ccc(N2Cc3ccccc3C2=NC(=O)c2cccs2)cc1 | 1.7% | ? | 195.8 | 7.94µM* | -13.2% | ?
COc1cc(CNn2c(C)n[nH]c2=S)cc(Br)c1OCc1ccc(F)cc1 | -22.7% | ? | ? | ? | 5.4% | -21.9%
O=[N+]([O-])c1nn(-c2ccccc2)n(O)c1=NC1CCN(Cc2ccccc2)CC1 | -18.2% | 2µM* | ? | ? | -1.3% | ?
C#CCOc1ccccc1/C=N/NC(=O)c1ccccc1OCc1ccccc1 | 17.8µM* | ? | ? | · | -1.8% | ·
O=C(OCn1ncc(Cl)c(Cl)c1=O)c1ccccc1Cl | 10µM* | 3.98µM* | -103.2* | 6.51µM* | -31.1% | 4.61µM*
COc1ccc(NC(C)C(=O)N/N=C/c2ccccc2OCc2cccc(Br)c2)cc1 (stereo not drawn) | -15.6% | 11.2µM* | 13.6 | 11.2µM* | -7.0% | ?
Cn1c2ccccc2c2cnn(CC(=O)NCCCN3CCN(c4ccccc4F)CC3)c(=O)c21 | -7.9% | 10µM* | -14.8 | -0.3%[46.1 µM] | 1.0% | -29.5%[46.1 µM]
C/C(=N/Nc1ccc([N+](=O)[O-])cc1)c1ccc(C)cc1C | 15.6% | ? | -63.0* | -15.0% | -1.7% | -46.2%
COCc1[nH]nc2c1[C@@H](c1ccnc3ccccc13)C(C#N)=C(N)O2 | · | · | · | · | · | -14.7%
Cc1ccsc1CN(C)CC(=O)Nc1ccc([N+](=O)[O-])cc1Cl | -14.0% | 12.6µM* | ? | ? | -32.9% | 10µM*
CCCCc1ccc(NC(=S)N2CCCC(C)C2)cc1 (stereo not drawn) | 44.3% | -20.2% | -66.8* | 11.3% | 0.2% | ?
CCc1nc(Sc2nc(C)cc(C)n2)c2oc3ccccc3c2n1 | -29.9% | ? | -86.4* | -6.8% | -1.4% | ?
c1ccc(C[C@H]2CN=C(Nc3ccccc3)N2CCCC2CCCCC2)cc1 | -18.5% | 3.98µM* | -61.0* | · | 9.5% | ·
Cc1ccc(-n2nc(CO)c(C(=O)NCCC(C)C)n2)cc1C | -5.1% | · | -35.5 | 27.0%[46.1 µM] | · | -5.0%[46.1 µM]
SMILES | FMDV antiviral | HCV inh | HCMV antiviral | Lassa entry inh | SARS PLP yeast | MARV entry inh
COC(=O)C1=C(C)N=C2SC(C#N)=C(N)N2C1c1ccc(OC)cc1 (stereo not drawn) | 0.0% | 19.1% | 32.9 | -17.2% | -6.6% | -19.6%
CC(C)C(=O)c1cn(Cc2ccccc2C#N)c2ccccc12 | -26.3% | ? | 4.0 | -23.1% | -12.6% | ?
COc1ccc([C@H]2Cc3cc(O)cc(O)c3C(=O)O2)cc1O | -2.6% | 13.0% | -101.9* | · | 0.7% | ·
CCCCCCNc1c([N+](=O)[O-])cc(C)cc1[N+](=O)[O-] | -24.9% | 8.7% | -68.9* | 6.0% | · | -2.3%
CCCN(CCC)C(=O)CC(c1ccccc1)c1ccc(C)cc1O (stereo not drawn) | -20.2% | · | -69.7* | 28.5%[14.3 µM] | -27.9% | ?
Cc1ccccc1C(=O)OCc1cc(=O)n2nc(C3CCCCC3)sc2n1 | 0.0% | · | 8.7 | ? | · | ·
CCOC(=O)C1=C(C)N=C2SC(C(=O)OC)=CC(=O)N2C1c1ccc(OC)cc1 (stereo not drawn) | 14.1µM* | -0.9% | 6.2 | · | 1.3% | -27.1%[46.1 µM]
Cc1nc2nc(-c3ccc(Cl)cc3)cn2nc1C | ? | 0.1% | 60.6 | ? | -4.8% | -11.7%
NC(Cc1ccc(O)c(O)c1)C(=O)O (stereo not drawn) | -28.3% | · | · | · | · | ·
Clc1cccc(Cl)c1C1N2CCCN12 (stereo not drawn) | -18.0% | 6.1% | -63.1* | -3.6% | 19.4% | 8.5%[46.1 µM]
O=C(Nc1ncc(Cc2cccc([N+](=O)[O-])c2)s1)c1ccco1 | 7.3% | ? | -71.9* | · | -0.3% | ·
COC(=O)c1sc(NC(=O)COc2ccccc2C)nc1C | 65.7% | ? | -12.1 | -1.8% | -4.1% | 3.8%[46.1 µM]
CCOc1ccccc1CNC(=O)c1ccc(CS(=O)Cc2cccc(Cl)c2)o1 (stereo not drawn) | 4.3% | · | 9.3 | -1.0%[46.1 µM] | · | ·
O=C(/C=C/c1cccc([N+](=O)[O-])c1)n1cnc2ccccc21 | 14.1µM* | ? | -98.5* | ? | 1.0% | ?
CCOC(=O)Cc1ccc(Nc2nc(NCc3ccccc3)nc3ccsc23)cc1 | 28.2µM* | · | 23.5 | · | · | ·
CCOC(=O)CN1C(=O)[C@@]2(CC(C)=CC[C@@H](COc3ccccc3)O2)c2ccccc21 | · | · | · | ? | · | -19.5%[14.2 µM]
Cc1ccc(NC(=O)c2ccc(Cl)cc2Cl)c(C(=O)c2ccccc2)c1 | -10.0% | · | -21.9 | -20.3%[46.1 µM] | · | ·
CCN1C(=O)C(c2nnnn2-c2c(C)cccc2C)N(CCc2ccccc2)C1=O (stereo not drawn) | · | · | -7.6 | · | · | ·
Fc1ccc(COc2ccc(Br)cc2CNCc2ccncc2)cc1 | ? | 10µM* | ? | -20.6% | -22.8% | ?
Cc1ccc(-n2cc(C(=O)Oc3ccc(F)cc3)c3ccccc3c2=O)cc1 | -22.9% | · | -27.1 | ? | · | ·
C=CCn1c(C)cc(C(=O)Cn2ncc(Cl)c(Cl)c2=O)c1C | ? | 12.6µM* | -98.4* | ? | -28.7% | ?
COc1ccc([C@]23Cc4ccccc4C(O2)C2=C(O3)C(=O)c3ccccc3C2=O)cc1 | · | · | · | · | 2.0%[6.58 µM] | ·
CCc1nc(SCc2nc3ccccc3[nH]2)c2oc3ccccc3c2n1 | ? | 7.94µM* | ? | -7.8% | 1.4% | ?
O=C(Nc1nc(-c2ccccc2)c(-c2ccccc2)s1)c1ccc(S(=O)(=O)N(CCCl)CCCl)cc1 | -8.8% | -9.7% | -27.5 | 5.01µM* | 4.5% | ?
CC(C)CN(C(=O)CN1CCCCCC1)c1c(N)n(CC(C)C)c(=O)[nH]c1=O | 15.1% | 11.0% | 52.3 | ? | 4.1% | 5.2%[46.1 µM]
